Sampled rows, rich in hits. Any-hit rate of the full collection: about 4.6%.
TRHR PAM: allosterically enhances the human TRH receptor; P34981; TRHR cells, fluo-8 calcium fluorescence, EC20 TRH enhancement; enhancement, % at 2 µM; 0.66% of 360,000 active; in the data active = enhancement above about 30%
Target sequence (P34981 whole entry, looked up): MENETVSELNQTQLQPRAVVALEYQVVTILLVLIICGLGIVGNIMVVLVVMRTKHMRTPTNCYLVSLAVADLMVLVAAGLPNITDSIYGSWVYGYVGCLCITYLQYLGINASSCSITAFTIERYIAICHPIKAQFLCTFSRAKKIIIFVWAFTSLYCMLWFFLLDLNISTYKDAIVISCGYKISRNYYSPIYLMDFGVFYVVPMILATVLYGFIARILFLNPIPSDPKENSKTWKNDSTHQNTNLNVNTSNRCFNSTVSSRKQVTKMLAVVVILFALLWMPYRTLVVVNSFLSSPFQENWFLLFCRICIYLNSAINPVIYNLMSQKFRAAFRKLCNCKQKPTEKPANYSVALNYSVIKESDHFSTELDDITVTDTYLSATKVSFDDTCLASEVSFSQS
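Enhancer read-out: after compound pinning and an initial kinetic agonist-mode read, an EC20 of TRH (10 nM final) was injected and fluo-8 calcium signal (Ex 480/Em 530) followed at 1 s/cycle for 100 cycles in TRHR-expressing cells.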
D1 antag: antagonists of human D1 dopamine receptor | P21728 | HEK293 TREx D1 cells, calcium flux, dopamine EC80; active compounds read low | activity change, negative = inhibition, % at 10 µM | 3.2% of 360,000 active | AID 504652; in the data active = activity change below about -30%
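Tetracycline-induced HEK293 T-REx cells with force-coupled D1 receptor were loaded with a no-wash calcium dye. Compound was added after a 10 s baseline and read kinetically for 180 s; EC80 dopamine was then added and calcium flux followed another 180 s.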
TRHR agonist: TRH receptor (human) agonism; activation, % at 2 µM; TRHR cells, calcium flux fluo-8, FDSS agonist mode; P34981; 0.18% of 360,000 active
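Steps: seed TRHR cells overnight; add fluo-8 no-wash Ca dye, RT 30 min–1.5 h; record 10 s baseline; pin-transfer compounds; monitor fluorescence 1 cycle/s for the agonist window. Calcium increases flag candidate agonists.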
D1 agonist: human D1 receptor agonism; AID 504660; HEK293 T-REx D1 cells, calcium flux, agonist mode; P21728; activation, % at 2 µM; 1% of 360,000 active
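Tetracycline-induced HEK293 TREx D1 cells, force-coupled to calcium signalling, were dye-loaded with a no-wash calcium kit. Compound was pin-added after a 10 s baseline. Fluorescence was read kinetically at 1 cycle/s for 180 s, with calcium rises flagged as agonism.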
D1 potentiator: human D1 dopamine receptor positive modulation | P21728 | HEK293 TREx D1 cells, calcium flux, dopamine EC20 potentiation | potentiation, % at 10 µM | 0.036% of 360,000 active | AID 504651; in the data active = potentiation above about 30%
A number is an active result. Rule as the data show it, unless noted: active = activation above about 30%; inactive = the rest.

What do the screens show for `CCC(=O)N1c2ccc(S(=O)(=O)NCc3ccc(F)cc3)cc2CC1C` (configuration not stated)?
TRHR PAM: inactive; D1 antag: -33; TRHR agonist: inactive; D1 agonist: inactive; D1 potentiator: inactive

How did CCCN1CCN(CC2=C(C(=O)OCC)C(c3ccc(OC(C)C)cc3)NC(=O)N2)CC1 (configuration not stated) do in these assays?
TRHR PAM: inactive; D1 antag: inactive; TRHR agonist: inactive; D1 agonist: inactive; D1 potentiator: inactive

What do the screens show for `CCN1CCN(Cc2c(O)ccc3c2O/C(=C\c2ccccc2)C3=O)CC1`?
TRHR PAM: inactive; D1 antag: inactive; TRHR agonist: inactive; D1 agonist: 51; D1 potentiator: inactive

Results for COc1ccc(N=Cc2c[nH][nH]c2=O)cc1 ?
TRHR PAM: inactive; D1 antag: -33; TRHR agonist: inactive; D1 agonist: inactive; D1 potentiator: inactive

Results for Cc1cc(C)c2c(=O)c3c(oc2c1)C(=O)N(Cc1ccco1)C3c1ccccc1F (configuration not stated) ?
TRHR PAM: inactive; D1 antag: inactive; TRHR agonist: inactive; D1 agonist: inactive; D1 potentiator: inactive

How did Cc1sc2ncn(CC(=O)NCC3COc4ccccc4O3)c(=O)c2c1S(=O)(=O)N1CCOCC1 (configuration not stated) do in these assays?
TRHR PAM: inactive; D1 antag: inactive; TRHR agonist: inactive; D1 agonist: inactive; D1 potentiator: inactive

How did Cc1cccc(Nc2nc(C#N)nc(NC3CCCC3)n2)c1 do in these assays?
TRHR PAM: inactive; D1 antag: inactive; TRHR agonist: inactive; D1 agonist: inactive; D1 potentiator: inactive

How did O=C(NCCCN1CCOCC1)c1cc(-c2ccc(Cl)c(Cl)c2)on1 do in these assays?
TRHR PAM: inactive; D1 antag: -33; TRHR agonist: inactive; D1 agonist: inactive; D1 potentiator: inactive

How did COc1ccccc1N1C(=O)C2C(C(=O)c3ccccc3)=NN(c3ccccc3OC)C2C1=O (configuration not stated) do in these assays?
TRHR PAM: inactive; D1 antag: inactive; TRHR agonist: inactive; D1 agonist: 78.4; D1 potentiator: inactive

Results for Cc1ccc(-n2nc(CO)c(C(=O)NC(C)CCCc3ccccc3)n2)cc1 (configuration not stated) ?
TRHR PAM: inactive; D1 antag: inactive; TRHR agonist: inactive; D1 agonist: inactive; D1 potentiator: inactive

How did CN(C)S(=O)(=O)N1C(=O)c2ccccc2C1=O do in these assays?
TRHR PAM: inactive; D1 antag: inactive; TRHR agonist: inactive; D1 agonist: inactive; D1 potentiator: inactive

How did CCOC(=O)CN1C(=O)C(=O)N(Cc2c(Cl)cccc2Cl)C1=O do in these assays?
TRHR PAM: inactive; D1 antag: inactive; TRHR agonist: inactive; D1 agonist: inactive; D1 potentiator: inactive

Results for CCOc1ccccc1OCC(=O)Nc1cc(S(=O)(=O)N2CCCCC2)ccc1N1CCN(CC)CC1 ?
TRHR PAM: inactive; D1 antag: -36; TRHR agonist: inactive; D1 agonist: inactive; D1 potentiator: inactive

What do the screens show for `COc1ccc(NS(=O)(=O)c2cccc(C(=O)N(C)Cc3cccs3)c2)cc1`?
TRHR PAM: inactive; D1 antag: inactive; TRHR agonist: inactive; D1 agonist: inactive; D1 potentiator: inactive

How did O=C(COc1cccc(C(F)(F)F)c1)Nc1cccnc1 do in these assays?
TRHR PAM: inactive; D1 antag: -31; TRHR agonist: inactive; D1 agonist: inactive; D1 potentiator: inactive

How did C=CCN1C=CC(=C/C=C(/C#N)C(=O)OCC)C=C1 do in these assays?
TRHR PAM: inactive; D1 antag: inactive; TRHR agonist: 37.0; D1 agonist: 92.7; D1 potentiator: inactive

What do the screens show for `O=S(=O)(N1CCCCCC1)N1CCNCC1`?
TRHR PAM: inactive; D1 antag: inactive; TRHR agonist: inactive; D1 agonist: inactive; D1 potentiator: inactive

Results for Cc1cccc(NC(c2nnc(-c3ccccc3)o2)c2ccc(F)cc2Cl)c1C (configuration not stated) ?
TRHR PAM: inactive; D1 antag: inactive; TRHR agonist: inactive; D1 agonist: inactive; D1 potentiator: inactive

What do the screens show for `COc1ccc(CCN2CCC(CNC(=O)c3cnn(-c4cccc(Cl)c4)c3C3CCN(C(=O)OC(C)(C)C)CC3)CC2)cc1`?
TRHR PAM: inactive; D1 antag: inactive; TRHR agonist: inactive; D1 agonist: inactive; D1 potentiator: inactive

What do the screens show for `Cc1ccc(CN2COc3ccc4c(-c5ccccc5)cc(=O)oc4c3C2)cc1`?
TRHR PAM: 55.3; D1 antag: inactive; TRHR agonist: inactive; D1 agonist: inactive; D1 potentiator: inactive

What do the screens show for `Cc1ccc(NC(=O)CSc2ccccc2)cc1S(=O)(=O)N1CCCCC1`?
TRHR PAM: inactive; D1 antag: inactive; TRHR agonist: inactive; D1 agonist: inactive; D1 potentiator: inactive

Results for Cc1ccc(C(=O)OCC(=O)Nc2cc(S(=O)(=O)N3CCOCC3)ccc2C)cc1 ?
TRHR PAM: inactive; D1 antag: inactive; TRHR agonist: inactive; D1 agonist: inactive; D1 potentiator: inactive

How did COc1ccccc1C1CC(c2cccc(NS(C)(=O)=O)c2)=NN1S(=O)(=O)c1ccccc1 (configuration not stated) do in these assays?
TRHR PAM: 30.7; D1 antag: inactive; TRHR agonist: inactive; D1 agonist: inactive; D1 potentiator: inactive

How did CCOc1ccc(-c2c(C(=O)N/N=C/c3ccc(OC(C)C)cc3)nnn2-c2nonc2N)cc1 do in these assays?
TRHR PAM: inactive; D1 antag: inactive; TRHR agonist: inactive; D1 agonist: inactive; D1 potentiator: inactive

How did COc1ccc(S(=O)(=O)N2CCOCC2)cc1NC(=O)C1CCCN1C(=O)c1cccs1 (configuration not stated) do in these assays?
TRHR PAM: inactive; D1 antag: -62.5; TRHR agonist: inactive; D1 agonist: inactive; D1 potentiator: inactive

What do the screens show for `O=C(NCc1ccccc1)C(c1ccccc1)N(Cc1ccc2c(c1)OCO2)C(=O)Cc1cccs1` (configuration not stated)?
TRHR PAM: inactive; D1 antag: inactive; TRHR agonist: inactive; D1 agonist: 34; D1 potentiator: inactive

What do the screens show for `CCN(C(=O)c1cc(S(=O)(=O)N2CCCCC2)c[nH]1)c1ccc(OC)cc1`?
TRHR PAM: inactive; D1 antag: inactive; TRHR agonist: inactive; D1 agonist: inactive; D1 potentiator: inactive

What do the screens show for `Cn1c(=O)[nH]c(=O)c2c1nc(SCCN1CCCCC1)n2Cc1ccccc1`?
TRHR PAM: inactive; D1 antag: inactive; TRHR agonist: inactive; D1 agonist: inactive; D1 potentiator: inactive

How did Cc1nn(C(C)C)c(C)c1CN1CCC(C(=O)Nc2cccc(-c3cccc(F)c3)c2)CC1 do in these assays?
TRHR PAM: inactive; D1 antag: inactive; TRHR agonist: inactive; D1 agonist: 32; D1 potentiator: inactive

What do the screens show for `CSCC(C)N1CCC(Oc2cccc(C(=O)NCc3ccccn3)c2)CC1` (configuration not stated)?
TRHR PAM: inactive; D1 antag: -63; TRHR agonist: inactive; D1 agonist: inactive; D1 potentiator: inactive

Results for O=C(Nc1ccc(F)cc1)NC1CCCCCCC1 ?
TRHR PAM: inactive; D1 antag: -35.1; TRHR agonist: inactive; D1 agonist: inactive; D1 potentiator: inactive

Results for CCn1cc(CN2CCC(C(=O)Nc3cccc(-c4cscn4)c3)CC2)cn1 ?
TRHR PAM: inactive; D1 antag: inactive; TRHR agonist: inactive; D1 agonist: inactive; D1 potentiator: inactive

Results for CCOc1ccc(C2c3[nH]c4ccccc4c3CCN2C(=O)Cc2cccc(OCC)c2OCC)cc1 (configuration not stated) ?
TRHR PAM: inactive; D1 antag: inactive; TRHR agonist: inactive; D1 agonist: inactive; D1 potentiator: inactive
